Bioassay records: PubChem, several laboratories
UGM FP inh = inhibitors of M. tuberculosis UDP-galactopyranose mutase; P9WIQ1; purified UGM, fluorescence polarization probe displacement; inhibition, % at 10 µM; hit rate 0.06% among 320,000; in the data active means inhibition above about 10%, passing the limit was not always enough
Target sequence (P9WIQ1 whole entry, looked up): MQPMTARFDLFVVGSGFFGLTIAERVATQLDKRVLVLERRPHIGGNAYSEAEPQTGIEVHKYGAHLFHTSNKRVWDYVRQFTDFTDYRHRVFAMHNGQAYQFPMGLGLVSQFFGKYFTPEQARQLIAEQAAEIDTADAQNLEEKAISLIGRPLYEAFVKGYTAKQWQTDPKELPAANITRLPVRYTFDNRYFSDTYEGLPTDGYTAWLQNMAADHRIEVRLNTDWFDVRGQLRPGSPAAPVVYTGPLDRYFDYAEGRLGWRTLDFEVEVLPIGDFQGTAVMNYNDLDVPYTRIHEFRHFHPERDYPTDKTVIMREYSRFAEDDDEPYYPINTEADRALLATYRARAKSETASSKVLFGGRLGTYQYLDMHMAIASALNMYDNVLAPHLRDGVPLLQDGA
Mtb betalactam = beta-lactam sensitization of Mtb H37Rv. inhibition, % at 25 µM. M. tuberculosis H37Rv growth with meropenem, percent inhibition. hit rate 0.27% among 330,000; call rule not given here;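 further: growth measured after seven days incubation then overnight dye step; 0% = bacteria only wells and 100% = bacteria with antibiotic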
RecA splice inh = blocks M. tuberculosis RecA intein splicing; inhibition, % (no concentration beside the values); P9WHJ3; hit rate 0.75% among 290,000; AID 2221; cell-free RecA intein splicing, fluorescence; in the data active means inhibition above about 30%;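 further: 0% = vehicle wells and 100% = reference inhibitor control wells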
Rv3671c protease = Rv3671c (M. tuberculosis) protease inhibition. AID 2606. hit rate 0.048% among 320,000. P9WHR9. inhibition, % at 5.96 µM; in the data active means inhibition above about 38%;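 further: extracellular domain of Rv3671c used as enzyme; 0% = enzyme with DMSO and 100% = no enzyme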
FBA Mtb inh = inhibits M. tuberculosis FBA enzyme; P9WQA3; purified M. tuberculosis FBA, fluorescence read-out; AID 588726; inhibition, % at 1 µM; hit rate 2.3% among 360,000; in the data active means inhibition above about 27%;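 further: 0% = vehicle and 100% = reference inhibitor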
GDH-TPI inh = inhibits GDH-TPI coupling enzymes, artifact for Mtb FBA screen; inhibition, % at 4.8 µM; AID 588335; GDH-TPI coupled enzyme counterscreen, NADH absorbance; hit rate 1.2% among 360,000; in the data active means inhibition above about 30%;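 further: 0% = DMSO wells and 100% = wells lacking the enzyme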
Numbers without * were called inactive; i = inactive; ? = inconclusive; . = not tested or not shown; + = active, no number. An excerpt weighted towards active compounds, which were near 4% of everything screened.

SMILES	UGM FP inh	Mtb betalactam	RecA splice inh	Rv3671c protease	FBA Mtb inh	GDH-TPI inh
O=C(NCCN1CCOCC1)c1cc(-c2ccccc2Cl)nc2ccccc12	-1.3	-2.3	-2.1	-12.9	-0.7	5.6
COC(=O)c1ccc2nc(-c3ccc(OC)c(OC)c3)c(Cc3ccccc3OC)n2c1	.	.	.	.	7.8	.
CCOc1ccc2[nH]c3c(NCCN(CC)CC)ncnc3c2c1	1.0	6.2	1.2	4.8	21.2	7.0
FCc1nc2nc(Cl)c(Cl)nc2[nH]1	.	.	.	.	1.6	23.8
COc1ccc(C(=O)/C=C/c2ccc(OCc3ccccc3)cc2)cc1CSCC(=O)O	0.2	69.2	21.5	.	-0.1	40.2*
COc1ccc(/C=N/NC(=O)c2nnn(-c3nonc3N)c2-c2cccs2)c(OC)c1	1.6	-6.1	-1.6	6.8	-1.0	46.1*
O=C(Nc1ccc2nc(-c3cccs3)[nH]c2c1)c1ccco1	-0.6	-12.7	5.0	3.4	9.3	36.0*
CCN1C(=O)NC(=O)/C(=C\c2cn(CC(=O)N3CCCCC3)c3ccccc23)C1=O	40.6*	3.2	-3.6	-17.6	2.4	0.8
O=C(NN=Cc1ccc([N+](=O)[O-])cc1)c1ccncc1	.	.	.	.	0.0	39.7*
CC(=O)Nc1cccc(C2=CC(c3ccco3)n3ncnc3N2)c1 (centres undefined)	2.2	-8.5	-292.3	1.1	.	.
Cc1cc(C(=O)COC(=O)c2ccccc2O)c(C)n1CC1CCCO1 (centres undefined)	1.0	-1.4	.	-1.4	-0.8	10.8
Cc1c(O)ccc2c(=O)c(Oc3ccccc3)coc12	1.1	-3.9	-1.4	.	1.2	-2.2
COc1cccc(Cn2c3ccc(NC(=O)Cc4cc(OC)ccc4OC)cc3c(=O)n2C)c1	.	.	.	.	152.2*	2.7
CCc1nnc(NC(=O)C2CCN(S(=O)(=O)c3ccc(C)cc3)CC2)s1	2.8	17.1	-4.0	-5.7	-2.1	0.3
Cc1ccc2[nH]c(=O)c3cc(C(=O)NCC4CCCO4)sc3c2c1 (centres undefined)	-2.1	-0.1	-5.1	-7.5	24.8	18.9
O=C(O)c1cccc(Nc2ccc([N+](=O)[O-])cn2)c1	4.0	3.7	2.8	3.5	-3.8	11.5
O=C1OCCN1C(=O)[C@H]1[C@H](c2ccccc2)C(c2cccc(Cl)c2)=NN1c1ccc(Br)cc1	.	.	.	.	54.1*	8.2
Cc1c(Cc2ccccc2)c(=O)oc2cc(O)ccc12	1.2	-3.9	-18.5	-10.0	+	27.2
OCCCc1nc2n(n1)C(c1ccccc1Cl)C=C(c1cccs1)N2 (centres undefined)	0.8	-2.5	.	-8.6	54.9*	12.9
Cc1cc(=O)oc2c(CN3CCCC3)c(O)c(Cl)cc12	1.8	?	-106.5	1.2	+	5.6
O=C(O)/C(=C\c1ccco1)NC(=O)c1cccc2ccccc12	-5.3	-0.8	0.7	5.9	0.3	2.5
CCOC(=O)CCSCC(=O)N1N=C(c2cccs2)CC1c1ccc(C)cc1 (centres undefined)	3.7	-1.3	16.2	-3.2	8.9	13.9
CC1(C)CC(CCNC(=O)CCl)(c2ccccc2)CCO1 (centres undefined)	-2.1	.	32.1*	7.9	-1.7	7.5
O=C(NCc1ccc2c(c1)OCO2)c1ccccc1Cl	-1.5	3.6	-2.0	4.7	0.3	8.6
NS(=O)(=O)c1ccc(N2N=C(c3ccccc3)CC2c2ccc(F)cc2)cc1 (centres undefined)	-2.3	12.7	-27.0	7.2	+	9.4
SMILES	UGM FP inh	Mtb betalactam	RecA splice inh	Rv3671c protease	FBA Mtb inh	GDH-TPI inh
COc1c(C)cccc1C(=O)Nc1ccc(CN2CCCCC2)cc1	0.6	4.5	-0.2	-0.8	-1.0	2.9
Cc1c(/C=N/Nc2ccc(C(=O)O)cc2)c2ccccc2n1C	-3.5	1.6	-6.3	4.0	4.4	40.5*
COc1ccc(/C=C/C(=O)N/C(=C\c2ccco2)C(=O)NCCc2nc3ccccc3[nH]2)cc1	-1.6	6.0	5.8	2.9	-2.8	34.2*
CCCN(CCC)CCNC(=O)CCC(=O)Nc1ccc2nc(N3CCOCC3)cc(C)c2c1	-0.9	5.5	-0.9	-10.2	127.4*	9.7
CCOc1ccc2oc(C(=O)NCC3CCCO3)c(C)c2c1 (centres undefined)	2.1	-2.7	-2.3	0.6	21.5	-7.7
COc1ccc(-c2cc(-c3ccccc3)n3ncnc3n2)cc1	3.0	96.4	1.5	3.1	170.1*	32.8*
COc1ccc(NC(=O)CCN(c2ccc(OC)cc2)S(=O)(=O)c2ccc(C)c(C)c2)cc1	.	.	.	.	2.3	-0.3
O=C(c1cccc(NS(=O)(=O)c2cccc([N+](=O)[O-])c2)c1)N1CCOCC1	-0.6	1.1	2.4	-7.0	156.4*	3.8
CN(C)/C=C/C(=O)c1cccc(Cl)c1	1.4	1.5	-1.4	-4.3	-3.2	42.3*
FCCCOc1ccc(-c2ccnc3ncnn23)cc1	1.4	2.0	1.4	-1.3	+	0.3
COC(=O)c1sccc1-c1ccc(/C=N/OC(=O)c2ccccc2)o1	-3.4	16.5	2.3	9.5	14.0	30.8*
CCOc1cccc(N(C(=O)CCC(=O)Nc2cc(C)on2)C(C(=O)NC(C)(C)C)c2ccc(OC)cc2)c1 (centres undefined)	0.5	-5.3	7.4	8.8	0.2	-5.3
Cc1oc(-c2ccc(Cl)cc2)nc1CS(=O)CC(=O)NCc1ccco1 (centres undefined)	0.2	2.9	-1.6	-2.8	3.9	5.6
CN1CCN(CCCNC(=O)c2cc3c(=O)n(C)c4ccccc4c3s2)CC1	-1.1	2.3	-0.3	7.9	89.0*	12.5
CS(=O)(=O)c1cnc(-c2ccccc2)nc1Sc1ccc(F)cc1	0.5	3.4	1.3	-5.1	0.2	8.0
O=S1(=O)[C@H]2C[C@@H]3C=C[C@@]2(CN1Cc1cccc(C(F)(F)F)c1)O3	3.5	10.2	-0.8	0.9	1.7	1.7
CCn1c(-c2ccccc2)c(C(=O)O)c2ccccc21	1.2	9.8	1.5	-9.8	28.3*	-0.8
O=C(CC1S/C(=N/N=C/C=C/c2ccccc2)NC1=O)Nc1ccc(C(=O)O)cc1 (centres undefined)	4.1	-1.8	-1.8	-4.2	3.3	57.2*
CC1CCN(CC(=O)Nc2nc(-c3ccccc3)cs2)CC1	0.1	77.7	1.8	-4.2	0.9	-10.0
CN(C)CCNc1oc(COc2ccc(Cl)cc2Cl)nc1C#N	-1.6	-3.0	-6.0	-0.6	2.7	3.4
Cc1ccc(/C=N/NC(=O)c2ccc(Br)o2)s1	-7.5	-3.8	2.1	-1.9	-3.5	30.7*
CN1CCN(C(=O)CN(c2cccc(Br)c2)S(=O)(=O)c2ccccc2)CC1	-1.9	0.6	-0.3	4.9	-4.7	-2.2
C=CCn1cc(C(=O)c2cc(Br)ccc2O)cc(C#N)c1=O	-4.1	2.4	3.6	-3.2	0.8	31.1*
CCOC(=O)c1c(-c2ccccc2)oc2ccc(O)cc12	0.7	73.2	-3.0	-12.4	2.7	6.8
CCCCCOc1ccc(C2NC(=O)NC2=O)cc1 (centres undefined)	-1.4	6.5	0.5	-3.4	1.4	-3.4
COC(=O)C1=CNC=C(C(=O)OC)C1c1ccc(Cl)cc1	0.1	-2.9	-22.1	-6.5	+	6.2
